Measured values from ChEMBL document CHEMBL4513216, “Probing the Open Global Health Chemical Diversity Library for Multistage-Active Starting Points for Next-Generation Antimalarials” (ACS Infect Dis, 2020).
Out of some 69,000 compounds screened, about 8,600 (12%) showed an effect of 50% or more. Shown is part of a subset that was picked to be rich in strong results.

Tested on: Plasmodium berghei
Assay: Screen against P. berghei liver stage (PbLuc), transformed with Luciferase, at 10uM
Type: functional, HepG2
Details: tested at 10 uM

Compound | INHIBITION
O=C(N[C@@H]1CCC[C@@H](N2CCOCC2)[C@@H]1O)c1cc2ccccc2[nH]1 | -3.31%
CN(Cc1ccco1)Cc1cncc2c1CCN(Cc1ccoc1)C2 | 38.5%
CN(C)CCNC(=O)c1ccc2c(-c3nccs3)noc2c1 | -33%
COc1ccc(C[C@H]2CN(C(=O)CN(C)C)CC[C@H]2OC)cc1 | 41.6%
CS(=O)(=O)NCCC1CCCN(Cc2ccccc2F)C1 (stereo unspecified) | 43.1%
CCSCc1csc(-c2ccc(S(C)(=O)=O)cc2)n1 | -35.8%
COc1ccc(CCC(=O)N2CCNCC2C(=O)N2CCCC2)cc1 (stereo unspecified) | 32.1%
C/N=C1/c2cc3cc(OC)ccc3n2CCN1C | 15.06%
Cc1ccc(C(=O)N2C[C@H]3CCCC(OCc4cccnc4)[C@H]3C2)cn1 (stereo partly specified) | 27.6%
O=C(c1cccs1)N1CCC(O)(CN2CCc3ccccc3C2)C1 (stereo unspecified) | 37.5%
Cn1ncc(N2CCOC(CCNC(=O)CO)C2)cc1=O (stereo unspecified) | 25.8%
COCc1ccc(CN[C@H]2C[C@@H](Cc3cc(CCO)on3)C2(C)C)o1 | 30.5%
Cc1cc(-c2nc(-c3c(C)ncc4c3CCNC4)no2)nc(C)n1 | 33.7%
CC(C)c1noc(CN2CCN(C(=O)c3cc(Cl)ccc3F)CC2)n1 | -17%
CC(C)n1cc(CN2CCCN(C(=O)c3cccn3C)CC2)cn1 | 34.6%
CC(O)CN(C(=O)NC1CC1)C(C)C (stereo unspecified) | 55.4%
O=S1(=O)NCC2(CCN(c3ncccn3)CC2)COc2ccccc21 | -21.2%
Nc1nccc(C2CCN(c3cnccn3)C2)n1 (stereo unspecified) | 30.5%
COc1cc(OC)cc(C2NC(=O)CN2Cc2ccc(Br)cc2)c1 (stereo unspecified) | 45.6%
Cc1noc(C(C)N2CCN(c3ccc(C#N)cn3)CC2)n1 (stereo unspecified) | -5.78%
CSCC(C)(O)CNc1cccc(F)c1C(C)=O (stereo unspecified) | 21.8%
CCC(=O)N1CCCCC1c1nc(O)c2c(n1)CN(S(C)(=O)=O)CC2 (stereo unspecified) | 10.9%
CC1N(CC2CC2)C(=O)COC12CCN(Cc1nccs1)CC2 (stereo unspecified) | 31.8%
COCCC(C)NCc1ccccc1-n1ccnc1 (stereo unspecified) | 15.2%
COc1ccc(CN2CCN(C3CCc4ccccc4C3)CC2)cc1O (stereo unspecified) | 46.7%
COc1cccc(CN(C)S(=O)(=O)N2CCOCC2)c1 | 34.7%

Compound | INHIBITION
CCOc1ccc(Cl)c(C(=O)N2CCN(CC(O)CC)CC2)n1 (stereo unspecified) | 14.1%
CCn1cc(C2CCN(Cc3ccnc(N(C)C)c3)CC2)cn1 | 66.7%
Cc1nc(C)n(CC2CCCN(CC(=O)NC3CCOCC3)C2)n1 (stereo unspecified) | -17%
Cc1nc(CN2CCN(CC3CCOC3)Cc3cccnc32)cs1 (stereo unspecified) | 41%
O=C(NC[C@H]1OC[C@@H]2CN(Cc3ccco3)CC[C@@H]21)c1cccnc1 | 8.03%
CCc1nnsc1C(=O)N1CCCC(c2nc3ccccc3[nH]2)C1 (stereo unspecified) | 26.9%
CCOC(=O)N1CCC(OC)c2ccccc2N(CC(=O)NC)C(=O)C1 (stereo unspecified) | 42.7%
COc1cccc(CN2CCC3(CCN(c4ncc(F)cn4)CC3)C2)c1 | 46.7%
Cc1ccccc1C(=O)N1C[C@@H](O)[C@H](N2CCOCC2)C1 | 33.25%
Cn1cc(NC(=O)c2cccc(C(F)(F)F)c2)c(=O)n(C)c1=O | 15%
CNC(=O)[C@@H]1CC[C@@H]2[C@@H](CCN2Cc2ccccc2F)O1 | 0.804%
OC[C@@H]1CCCN1Cc1cn(C2CCN(C3CCCC3)CC2)nn1 | 54.4%
O=C(Cn1ccc2cc(Br)ccc21)NCc1ccc(C(=O)O)cc1 | 13.5%
CC[C@H]1N(Cc2ccc(OC)cc2)CCC[C@]12CCC(=O)N2C | 6.27%
CN1CCN(Cc2ccccc2CNC(=O)c2ccc(Cl)cc2F)CC1 | 55.4%
CCOc1cc(C(=O)N2CCCC(c3nc(C)c(C)s3)C2)ccn1 (stereo unspecified) | 48.4%
Cc1ccc(NS(=O)(=O)c2cnn(Cc3ccccc3)c2)c(C(=O)O)c1 | 51.6%
CCNc1cc2c(nn1)CCN(C(=O)c1ccnc(C)n1)C2 | 7.75%
COCc1noc(C2(c3ccc(F)cc3)CCOCC2)n1 | 15.1%
Cc1cccc(C(=O)N2CCCN(Cc3cscn3)CC2)c1 | -33.7%
Cn1cc(-c2ncnc3c2CCN(CC2CCOC2)CC3)cn1 (stereo unspecified) | 25.8%
CN1CC2(CCCN(C(=O)Cc3cccc(O)c3)C2)OC1=O (stereo unspecified) | 16.3%
CCN(CC)CC(=O)N1CCN(c2nc(C)cc(OC)n2)CC1 | 2.54%
O=C(NC1CC1)c1cc2c(nc1O)CC(c1cccs1)CC2=O (stereo unspecified) | 75.2%
Cn1cc(-c2nnn3c2COC(CNC(=O)c2cccs2)C3)cn1 (stereo unspecified) | 8.64%
CN(Cc1cccnc1)C[C@H]1OC[C@@H]2CCN(C(=O)C3CC3)C[C@@H]21 | 54.8%

Compound | INHIBITION
COC(=O)c1ccc(OC)c(Cn2cc(Br)cn2)c1 | 20.6%
CS(=O)(=O)N1CCN(C(=O)C2CSCCC(=O)N2)CC1 (stereo unspecified) | 60%
Cc1cc(C)n(CC2CCCN2C(=O)c2cccc3c2OCO3)n1 (stereo unspecified) | 25.15%
O=c1cc2c(nn1CN1CCSCC1)CCC2 | 51%
Cn1ccc(C(=O)N2CCN(c3ncccn3)CC2)cc1=O | 31.3%
CN(C)C(=O)CN1C[C@H]2CCN(Cc3ccccc3)CC[C@H]2S1(=O)=O | 60.3%
N#Cc1ccc(CCC(=O)N2CCC(CN3CCOCC3)CC2)cc1 | 37.7%
Cc1ccc(C(=O)NC2CCN(C(=O)NCc3ccccn3)CC2)o1 | -4.16%
Cc1ccc(-n2cc(S(=O)(=O)Nc3cccc(C(=O)O)c3C)cn2)cc1 | 68%
O=C(O)c1nnn(-c2ccc(C(F)(F)F)cc2)c1-c1ccncc1 | 18.4%
CSCCC(Nc1nc(C)cc(C)n1)C(=O)NC1CCCC1 (stereo unspecified) | 36.8%
O=C(CC1CC1)N1CC[C@@H]2[C@H](CC1)N(Cc1cccnc1)CCS2(=O)=O | -35%
C=C(C)COc1ccccc1C(=O)NCCc1cc(O)nc(C)n1 | 41.3%
Cc1nccn1[C@@H]1CC[C@@H](N(C)S(=O)(=O)c2ccc(F)cc2)[C@H]1O | -0.4%
CCc1[nH]c2ccc(CNC(=O)c3cnc(N)nc3C)cc2c1C | 36.5%
Cc1nccc(N[C@H]2CN(C(=O)CCN3CCCC3=O)C[C@@H]2C(C)C)n1 | 55%
Cc1ccc(C(=O)NS(C)(=O)=O)cc1I | 32.3%
Cc1ccc(NC2CCN(C(=O)c3cccnc3O)CC2)nn1 | 16.8%
CC(C)(C)NCc1ccc(OCc2ccc3c(c2)OCCO3)cc1 | -47.8%
COc1cc(CN2CCCC2)ccc1Oc1ccc2c(c1)CC(CN)O2 (stereo unspecified) | 69%
CN(CC(=O)Nc1ccncc1)CC1CCCN1c1cccnn1 (stereo unspecified) | 41.4%
CCCn1cc(S(=O)(=O)N(C)Cc2nonc2C)c(C)n1 | 3.48%
Cc1nc(SC2CCN(c3sccc3C#N)C2=O)oc1C (stereo unspecified) | 51.5%
CC(C)(C)CN1CC(O)CN(C(=O)c2cccc(C(F)(F)F)c2)CC1=O (stereo unspecified) | 60.8%
CC(C)(C)n1ncc2c1NC(=O)CC2c1ccc(C#N)cc1 (stereo unspecified) | -1.04%
CCn1ccnc1CN1CCN(Cc2cccnc2)CC1C (stereo unspecified) | 33.5%

Compound | INHIBITION
Cc1noc(C)c1CN1C[C@H]2CC[C@@H](C1)N(Cc1cc(F)cc(F)c1)C2 | 0.818%
CC(C)Nc1ncnc2c1CCN(C(=O)CC1CCCC1)CC2 | 18.3%
C=Cn1ncc(CN2C[C@@H]3CCCN3C[C@H]2Cc2ccccc2)c1C | 51.5%
N[C@H]1c2ccccc2C[C@@H]1NC(=O)C1CCN(Cc2ccco2)CC1 | -13.6%
Cc1ccccc1C(=O)Nc1ccc(OC2CCN(C)CC2)cc1 | 10.7%
O=C(Nc1cccc(CNCc2csc(Br)c2)c1)C1CC1 | 70.7%
C/C=C(\C)CN1C[C@H](NC(=O)CCOC)[C@@H](c2ccc(C)o2)C1 | 63.5%
Cc1cc(NC(=O)CN2C(=O)CC(C)(C)c3ccccc32)no1 | 29.7%
CC1(c2ncc(CN3CCOCC3)cn2)CCCCO1 (stereo unspecified) | 18.04%
CCCc1cc(=O)[nH]c(-n2nc(-c3cccs3)cc2N)n1 | 83.8%
Cc1nc(CC(=O)N2CCC(c3ccn4nccc4n3)CC2)cs1 | 23.9%
Cn1cc(C(=O)NCc2cn3c(n2)CN(C2CCOCC2)CC3)cn1 | 54.7%
CCc1nc2c(s1)C(N(C)C(=O)c1cc[nH]n1)CCC2 (stereo unspecified) | 28.6%
O=C(O)c1ccc(S(=O)(=O)Nc2ccccc2F)c(F)c1 | 14.8%
CCNc1ncc(C(=O)N(C)Cc2nc3ccccc3n2C)cn1 | 16.2%
CCN1CC(O)CN(C(=O)c2cccc(C(F)(F)F)c2)CC1=O (stereo unspecified) | 5.58%
CC1=C(C(=O)N(C)Cc2noc3c2CCCC3)C(C)NC(=O)N1 (stereo unspecified) | 11.8%
COc1ccc(CN2CCC3(CC2)CCN(CC(C)C)C3=O)cc1 | 13.2%
CNc1cc(C)nc(-c2cc(NC)nc3[nH]ccc23)n1 | -8.51%
c1cncc(OCc2noc3c2CN(Cc2ccco2)CC3)c1 | 38.5%
CC(C)(C)c1nnc(CN2CCN(C(=O)N3CCCCC3)CC2)o1 | 29.5%
CCc1nc(CNC(C)c2cccc(N3CCCC3=O)c2)cs1 (stereo unspecified) | 10.8%
CNc1nc2c(c(C(=O)N3CCCC3)n1)CN(C(=O)CCSC)CC2 | -36.6%
